Assay [1] is described as follows: A CellTox Green Cytotoxicity Assay to monitor cytotoxicity in HEK293 cells - 8 hour (AID 1224884). Also: nearly all actives have a fitted effect of over 35% in size. In a few lines:
(§1)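 HEK293 cells, 600/well, were preincubated 5 hours and then exposed to compounds at 37 C for up to 40 hours. A cell-impermeant cyanine dye staining dead-cell DNA was read by fluorescence at 0, 8, 16, 24, 32 and 40 h time points.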

Assay [2] can be described thus: qHTS RealTime-Glo MT Cell Viability Assay in HepG2 cells - 16 hour (AID 1224885). Also: nearly all actives have a fitted effect of over 50% in size. In a few lines:
(§2)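 HepG2 cells (600/well) were dispensed with RealTime-Glo reagents, incubated 5 h at 37 °C, then treated with compounds in DMSO for up to 40 h. Nonlytic NanoLuc luminescence reflecting viable cells was read at each stated time point.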

Assay [3] in a line: qHTS RealTime-Glo MT Cell Viability Assay in HEK293 cells - 24 hour (AID 1224886). Also: nearly all actives have a fitted effect of over 50% in size. Also: potency is read from the fitted curve at half-maximal effect. In outline:
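HEK293 cells seeded with NanoLuc/prosubstrate reagent, rested 5 h at 37 C, then dosed and kept at 37 C up to 40 h. Nonlytic real-time luminescence from viable cells read at 0, 8, 16, 24, 32 and 40 h.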

The nature of assay [4]: qHTS RealTime-Glo MT Cell Viability Assay in HEK293 cells - 8 hour (AID 1224887). Also: top concentration of the series differs between compounds; nearly all actives have a fitted effect of over 50% in size. In a few lines: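 600 cells/well were plated with the nonlytic NanoLuc/prosubstrate reagent, pre-incubated 5 h, then given 23 nL of compound in DMSO. Incubation at 37 C for 40 h, with luminescence from viable-cell-reduced substrate read repeatedly from 0 h.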
Assay [5] is described as follows: A CellTox Green Cytotoxicity Assay to monitor cytotoxicity in HEK293 cells - 16 hour (AID 1224888). Also: nearly all actives have a fitted effect of over 35% in size. In outline:
as §1

A short description of assay [6]: qHTS RealTime-Glo MT Cell Viability Assay in HepG2 cells - 0 hour (AID 1224889). Also: nearly all actives have a fitted effect of over 50% in size. In a few lines: as §2
The nature of assay [7]: A CellTox Green Cytotoxicity Assay to monitor cytotoxicity in HepG2 cells - 8 hour (AID 1224890). Also: nearly all actives have a fitted effect of over 45% in size. In a few lines: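 HepG2 cells, 600/well, preincubated 5 h with CellTox Green dye, then exposed to Tox21 compounds in DMSO at 37 C for up to 40 h. Dead-cell DNA fluorescence read at the indicated time point.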
A short description of assay [8]: qHTS assay to identify small molecule antagonists of the estrogen receptor alpha (ER-alpha) signaling pathway using the BG1 cell line in the presence of 0.1 nM 17-beta-estradiol - cell viability counter screen (AID 1259241). Also: nearly all actives have a fitted effect of over 40% in size. In outline: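 Cytotoxicity counter-screen: live-cell protease activity measured by fluorescence (30 min reagent step) in the same wells. Cells were VM7Luc4E2 with endogenous ER-alpha and ERE-driven luciferase, treated 22 hr at 37C alongside 0.1 nM 17beta-estradiol final.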

Assay [9] can be described thus: qHTS assay to identify small molecule antagonists of the androgen receptor (AR) signaling pathway using the MDA cell line in the presence of 0.5 nM R1881 - cell viability counter screen (AID 1259242). Also: nearly all actives have a fitted effect of over 45% in size. Also: potency is read from the fitted curve at half-maximal effect. In outline: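 MDA-kb2 cells (MMTV-luciferase, AR/GR responsive) were treated with compounds plus 0.5 nM R1881 (final) for 16 hr at 37C, 0% CO2. Viability was then read in the same wells as live-cell protease fluorescence (CellTiter-Fluor, 30 min).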

In assay [10] the target is Androgen receptor (Homo sapiens) (UniProt P10275). In words: qHTS assay to identify small molecule antagonists of the androgen receptor (AR) signaling pathway using the MDA cell line in the presence of 0.5 nM R1881 (AID 1259243). Also: nearly all actives have a fitted effect of over 50% in size. The source says: U.S. Tox21 Program National Center for Advancing Translational Sciences [NCATS] NIH Chemical Genomics Center [NCGC] U.S. Environmental Protection Agency [EPA] National Institutes of Environmental Health Sciences [NIEHS] National Toxicology Program [NTP] U.S. Food and Drug Administration [FDA] Tox21 Assay Overview: Androgen receptor (AR) is an important member of the nuclear receptor family. Its signaling plays a critical role in AR-dependent prostate cancer and other androgen related diseases. Considerable attention has been given in the past decades to develop methods to study and screen for the environmental chemicals that have the potential to interfere with metabolic homeostasis, reproduction, developmental and behavioral functions. Therefore AR binding assay for screening androgen antagonists can be used to identify potential endocrine disruptors. MDA-kb2 cells (from ATCC, deposited by Wilson et al.) were used to screen for AR inhibitors against Tox21 compound libraries. These cells are human breast carcinoma cells that were stably transfected with a luciferase reporter gene under control of the MMTV promoter that contains response elements for both androgen receptor (AR) and glucocorticoid receptor (GR). The current screening for identification of AR inhibitors against Tox21 libraries used lower concentration (0.5 nM) of R1881 as a stimulator.
Androgen receptor (Homo sapiens), sequence (P10275 whole entry, looked up): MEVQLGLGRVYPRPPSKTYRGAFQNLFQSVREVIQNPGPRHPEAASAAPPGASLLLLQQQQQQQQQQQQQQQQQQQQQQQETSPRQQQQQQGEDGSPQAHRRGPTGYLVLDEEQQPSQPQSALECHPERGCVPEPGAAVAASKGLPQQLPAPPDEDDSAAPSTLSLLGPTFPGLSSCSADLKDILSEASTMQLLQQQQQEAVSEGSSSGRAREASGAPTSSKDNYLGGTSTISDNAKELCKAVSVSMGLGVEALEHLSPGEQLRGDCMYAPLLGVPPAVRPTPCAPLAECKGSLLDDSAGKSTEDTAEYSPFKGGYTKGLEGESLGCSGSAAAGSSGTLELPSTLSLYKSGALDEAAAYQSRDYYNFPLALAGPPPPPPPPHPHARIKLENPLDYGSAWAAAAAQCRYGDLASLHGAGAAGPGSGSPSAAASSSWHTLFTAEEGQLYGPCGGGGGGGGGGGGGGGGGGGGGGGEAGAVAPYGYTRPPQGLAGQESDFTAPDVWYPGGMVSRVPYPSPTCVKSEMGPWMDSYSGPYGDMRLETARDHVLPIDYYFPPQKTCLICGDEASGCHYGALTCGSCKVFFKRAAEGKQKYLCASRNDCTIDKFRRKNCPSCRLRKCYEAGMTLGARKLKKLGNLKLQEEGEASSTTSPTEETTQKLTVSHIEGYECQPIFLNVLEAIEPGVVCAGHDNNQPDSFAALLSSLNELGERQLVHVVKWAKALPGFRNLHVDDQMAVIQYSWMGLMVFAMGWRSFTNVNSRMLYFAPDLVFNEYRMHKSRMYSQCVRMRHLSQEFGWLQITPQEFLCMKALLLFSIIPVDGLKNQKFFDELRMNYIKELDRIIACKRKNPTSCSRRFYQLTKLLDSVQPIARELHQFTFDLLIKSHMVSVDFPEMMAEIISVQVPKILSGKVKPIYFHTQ
Tox21 Assay Protocol Summary: MDA-kb2 cells (cells cultured without CO2) were dispensed at 3,000 cells/well in 4 uL of culture medium into white wall/solid-bottom 1536-well plates (Corning Life Sciences, Corning, NY) using a Multidrop Combi (ThermoFisher Scientific, Waltham, MA) dispenser. […] For luciferase reporter gene assay, 4 uL of ONE-Glo reagent (Promega Corporation, Madison, WI) was added to each well using the FRD and after 30 min incubation at room temperature luminescence intensity was measured using ViewLux plate reader (PerkinElmer, Shelton, CT).

Where “and” joins values, the source holds several entries; their conditions need not be identical. Equal entries are not always repeated. Inconclusive results are not listed. Some compounds were tested as several samples or in several runs, with calls that do not always agree. Calls of active or inactive are those of the source. Calls follow the shape of the dose curve; as a rule, active = well fitted curve in the direction sought with a large enough effect in the repeat runs; inconclusive = weak or mixed curves; inactive = no such curve, though single readings can be large; an effect the other way counts as inactive or inconclusive.

For the compound `CC[n+]1ccccc1`, the Potency entry in [1], in assay [2], in assay [3], in [4], in [5] and in assay [6] was “inactive” in each case. Besides, the Potency result in [7] and in assay [8] was “inactive” in each case. Moreover, the Potency result in [9] was “inactive and 30.4 µM (active)”.
With `CC(=O)O`, the Potency result in assay [1], in [2], in [3], in assay [4], in assay [5] and in assay [6] was “inactive” each time. Also, the Potency result in assay [7], in assay [8] and in assay [9] was “inactive” each time.
Consider `C=CCOC(Cn1ccnc1)c1ccc(Cl)cc1Cl` (centres undefined), for which the Potency result in assay [1], in [2], in assay [4], in assay [5], in assay [6] and in assay [7] was “inactive” in each case. Moreover, the Potency entry in assay [8] and in assay [9] was “inactive” each time. Moreover, the Potency in assay [3] is 24.6 µM (active).
With `O=S(=O)(O)O`, the Potency result in assay [1], in assay [2], in [3], in assay [4], in assay [5] and in [6] was “inactive” each time. For the same compound, the Potency result in assay [7], in assay [8] and in assay [9] was “inactive” in each case.
On to `CCCCCCCCCCCC(=O)O`, for which the Potency entry in assay [1], in assay [2], in assay [3], in [4], in assay [5] and in assay [6] was “inactive” in each case. Further, the Potency entry in [7], in [8] and in assay [9] was “inactive” throughout.
For `Oc1ccccc1-c1ccccc1`, the Potency entry in assay [1], in assay [2], in assay [3], in assay [4], in assay [5] and in assay [6] was “inactive” in each case. Moreover, the Potency result in assay [7], in [8] and in assay [9] was “inactive” throughout.
Regarding `CCCCCCCCCCn1cc[n+](C)c1`, the Potency entry in assay [1], in assay [2], in assay [5], in [6], in assay [7] and in assay [8] was “inactive” each time. Also, the Potency entry in [9] was “inactive”. Besides, the Potency in assay [3] was 0.389 µM (active).
On to `Cc1cc(Cl)ccc1OCC(=O)O`, for which the Potency result in assay [1], in assay [2], in assay [3], in assay [4], in assay [5] and in assay [6] was “inactive” in each case. Also, the Potency entry in assay [7], in assay [8], in [9] and in assay [10] was “inactive” in each case.
In the case of `CCCC[n+]1ccccc1C`, the Potency result in assay [1], in [2], in assay [3], in [4], in assay [5] and in assay [6] was “inactive” in each case. Moreover, the Potency entry in assay [7], in assay [8] and in assay [9] was “inactive” throughout.
Regarding `CCn1cc[n+](C)c1C`, the Potency entry in [1], in assay [2], in assay [3], in assay [4], in assay [5] and in assay [6] was “inactive” each time. Moreover, the Potency entry in [7], in assay [8] and in [9] was “inactive” each time.
With `O=C(O)C(Cl)(Cl)Cl`, the Potency result in [1], in assay [2], in assay [3], in assay [4], in assay [5] and in [6] was “inactive” each time. The Potency result in assay [7], in assay [8] and in [9] was “inactive” throughout.
For `Nc1ccc(-c2ccc(N)cc2)cc1`, the Potency result in [1], in assay [2], in assay [3], in assay [4], in assay [5] and in assay [6] was “inactive” in each case. In addition, the Potency result in [7], in [8] and in assay [9] was “inactive” each time.
Regarding `OCCOc1ccccc1`, the Potency entry in [1], in assay [2], in assay [3], in assay [4], in [5] and in assay [6] was “inactive” throughout. The Potency result in [7], in assay [8] and in [9] was “inactive” in each case.
With `C1CCC(NC2CCCCC2)CC1`, the Potency entry in assay [1], in [2], in [3], in assay [5], in assay [6] and in [7] was “inactive” each time. Further, the Potency result in assay [8] and in assay [9] was “inactive” each time.
As to `C[N+](C)(C)Cc1ccccc1`, the Potency entry in [1], in assay [2], in [3], in assay [4], in assay [5] and in [6] was “inactive” throughout. For the same compound, the Potency entry in [7], in assay [8] and in assay [9] was “inactive” in each case.

These data come from PubChem BioAssay (Tox21).
